From PubChem BioAssay (NCI) come the findings set out here.

Assay [1] is described as follows: NCI Yeast Anticancer Drug Screen. Data for the rad50 strain (AID 155).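 Note: 0% = growth of vehicle-only cultures of the same strain.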 The note with it: S. cerevisiae rad50 strain growth inhibition, stronger effect = higher value. An outline of the steps: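 A DNA repair-deficient yeast mutant serves as the test organism; compound-induced growth inhibition is calculated against vehicle-treated cells.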
Assay [2] is described as follows: NCI Yeast Anticancer Drug Screen. Data for the mec2-1 strain (AID 157). The note with it: S. cerevisiae mec2-1 strain, stronger effect = higher value. An outline of the steps: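 Each compound was tested on mec2-1 yeast, a strain altered in DNA damage repair or cell cycle control. Growth inhibition is reported relative to vehicle.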
The nature of assay [3]: NCI Yeast Anticancer Drug Screen. Data for the sgs1 mgt1 strain (AID 161).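 Note: 0% = growth of cultures given vehicle only.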 The note with it: S. cerevisiae sgs1 mgt1 strain, stronger effect = higher value. An outline of the steps:
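Test agents were incubated with a DNA-repair-mutant yeast strain. Growth was then read and compared against vehicle-treated controls.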

Assay [4] in a line: NCI Yeast Anticancer Drug Screen. Data for the cln2 rad14 strain (AID 165).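 Note: 0% = growth equal to vehicle treated cultures.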 Particulars: S. cerevisiae cln2 rad14 strain, stronger effect = higher value. In outline: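 Test compounds were added to cln2 rad14 yeast cultures; inhibition of growth was then determined by comparison with vehicle treatment.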
Assay [5] is described as follows: NCI Yeast Anticancer Drug Screen. Data for the bub3 strain (AID 167). Particulars: S. cerevisiae bub3 mutant strain, stronger effect = higher value. An outline of the steps: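 Inhibition values come from growth of compound-treated mutant yeast normalised to vehicle-treated controls.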
Assay [6] in a line: NCI Yeast Anticancer Drug Screen. Data for the mlh1 rad18 strain (AID 175). Particulars: S. cerevisiae mlh1 rad18 strain growth inhibition, stronger effect = higher value. An outline of the steps:
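Inhibition values reflect reduced growth of mutant yeast versus vehicle-treated controls following compound exposure; the mutations affect DNA damage repair.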

Where [7] appears, read: at 5.0 µM (retest, dose inferred, filed as 0.5).
Where [8] appears, read: at 50.0 µM (retest, dose inferred, filed as 5.0).

Each structure is given as a SMILES string. Compounds without any hit were thinned out: in the full panel of roughly 79,000, 15% have a hit. Unmarked numbers belong to inactive results. Active and inactive are the calls of the source. Cut-off read from the data, not from the text of the source: active = growth inhibition above about 70%; inactive = the rest.

As for `N#CC(CCCCl)(c1ccccc1)c1ccccc1`, the growth inhibition in assay [1] (setting [7]) was 2%; in assay [1] (setting [8]), 33%; in assay [1] (at 50.0 µM) it was 86.8% (active); in assay [2] (setting [7]), 3%; in assay [2] (setting [8]), 32%; in assay [2] (at 50.0 µM) it was 84% (active). Moreover, the growth inhibition in assay [3] (setting [7]) is 4%; in assay [3] (setting [8]), 51%; in assay [3] (at 50.0 µM), 88.5% (active); in assay [4] (setting [7]), 0%; in assay [4] (setting [8]) it was -3%; in assay [4] (at 50.0 µM), 41.8%. For the same compound, the growth inhibition in assay [5] (setting [7]) is -1%; in assay [5] (setting [8]), 22%; in assay [5] (at 50.0 µM), 67%; in assay [6] (setting [7]), 15%; in assay [6] (setting [8]) it was 69%; in assay [6] (at 50.0 µM), 92.2% (active).
For the compound `Cc1ccc2c(c1)[n+]([O-])c(N)n[n+]2[O-]`, the growth inhibition is 21% in assay [1] (setting [7]); 61% in assay [1] (setting [8]); 75.7% (active) in assay [1] (at 50.0 µM); 1% in assay [2] (setting [7]); 35% in assay [2] (setting [8]); 48.4% in assay [2] (at 50.0 µM). For the same compound, the growth inhibition is 17% in assay [3] (setting [7]); 43% in assay [3] (setting [8]); 57.1% in assay [3] (at 50.0 µM); 11% in assay [4] (setting [7]); 47% in assay [4] (setting [8]); 40.2% in assay [4] (at 50.0 µM). Also, the growth inhibition was -7% in assay [5] (setting [7]); 36% in assay [5] (setting [8]); 43.1% in assay [5] (at 50.0 µM); 20% in assay [6] (setting [7]); 64% in assay [6] (setting [8]); 50.6% in assay [6] (at 50.0 µM).
As for `CC1=C/C(=C\C=C2/N(C)c3c(C)cccc3C2(C)C)C(=O)c2ncccc21`, the growth inhibition is 28% in assay [1] (setting [7]); 98% (active) in assay [1] (setting [8]); 94.2% (active) in assay [1] (at 50.0 µM); 28% in assay [2] (setting [7]); 99% (active) in assay [2] (setting [8]); 29.7% in assay [2] (at 50.0 µM). Also, the growth inhibition in assay [3] (setting [7]) is 19%; in assay [3] (setting [8]), 98% (active); in assay [3] (at 50.0 µM) it was 70.8% (active); in assay [4] (setting [7]) it was 9%; in assay [4] (setting [8]) it was 98% (active); in assay [4] (at 50.0 µM) it was 24.6%. In addition, the growth inhibition in assay [5] (setting [7]) is 49%; in assay [5] (setting [8]), 98% (active); in assay [5] (at 50.0 µM), 64.6%; in assay [6] (setting [7]), 45%; in assay [6] (setting [8]), 98% (active); in assay [6] (at 50.0 µM), 63.2%.
For the compound `FC(F)(F)C(F)(F)C1(F)C(F)(F)C(F)(F)C(F)(F)C(F)(F)C1(F)F`, the growth inhibition is -1% in assay [1] (setting [7]); -2% in assay [1] (setting [8]); 99.7% (active) in assay [1] (at 50.0 µM); -2% in assay [2] (setting [7]); 1% in assay [2] (setting [8]); 99.5% (active) in assay [2] (at 50.0 µM). Moreover, the growth inhibition was -1% in assay [3] (setting [7]); -3% in assay [3] (setting [8]); 99.6% (active) in assay [3] (at 50.0 µM); 1% in assay [4] (setting [7]); -8% in assay [4] (setting [8]); 97.2% (active) in assay [4] (at 50.0 µM). The growth inhibition was 3% in assay [5] (setting [7]); 4% in assay [5] (setting [8]); 99.5% (active) in assay [5] (at 50.0 µM); 2% in assay [6] (setting [7]); -2% in assay [6] (setting [8]); 99.2% (active) in assay [6] (at 50.0 µM).
For `CC1([N+](=O)[O-])C(=O)C2(N3CCCCC3)CCCC2C1c1ccccc1` (stereo not given), the growth inhibition was 3% in assay [1] (setting [7]); 10% in assay [1] (setting [8]); 15.5% in assay [1] (at 50.0 µM); 3% in assay [2] (setting [7]); 21% in assay [2] (setting [8]); 8.6% in assay [2] (at 50.0 µM). Further, the growth inhibition in assay [3] (setting [7]) is 6%; in assay [3] (setting [8]), 8%; in assay [3] (at 50.0 µM), 19%; in assay [4] (setting [7]) it was 5%; in assay [4] (setting [8]), -1%; in assay [4] (at 50.0 µM), 36.2%. The growth inhibition is 1% in assay [5] (setting [7]); 13% in assay [5] (setting [8]); 12% in assay [5] (at 50.0 µM); 1% in assay [6] (setting [7]); 20% in assay [6] (setting [8]); 16.5% in assay [6] (at 50.0 µM).
In the case of `CCCCOS(=O)(=O)c1ccc(C)cc1`, the growth inhibition in assay [1] (setting [7]) is -7%; in assay [1] (setting [8]), 15%; in assay [1] (at 50.0 µM), 9.1%; in assay [2] (setting [7]), -4%; in assay [2] (setting [8]), -22%; in assay [2] (at 50.0 µM) it was -82.3%. For the same compound, the growth inhibition was -8% in assay [3] (setting [7]); 7% in assay [3] (setting [8]); -9.45% in assay [3] (at 50.0 µM); 1% in assay [4] (setting [7]); -15% in assay [4] (setting [8]); 25.1% in assay [4] (at 50.0 µM). For the same compound, the growth inhibition is -16% in assay [5] (setting [7]); -39% in assay [5] (setting [8]); -23.5% in assay [5] (at 50.0 µM); -6% in assay [6] (setting [7]); -4% in assay [6] (setting [8]); -3.55% in assay [6] (at 50.0 µM).
As for `CCN(CC)COC(=S)S`, the growth inhibition is 8% in assay [1] (setting [7]); 99% (active) in assay [1] (setting [8]); 97.7% (active) in assay [1] (at 50.0 µM); -3% in assay [2] (setting [7]); 100% (active) in assay [2] (setting [8]); 83.1% (active) in assay [2] (at 50.0 µM). The growth inhibition in assay [3] (setting [7]) was 11%; in assay [3] (setting [8]) it was 99% (active); in assay [3] (at 50.0 µM) it was 99% (active); in assay [4] (setting [7]) it was 5%; in assay [4] (setting [8]), 97% (active); in assay [4] (at 50.0 µM) it was 44%. The growth inhibition in assay [5] (setting [7]) was -11%; in assay [5] (setting [8]) it was 99% (active); in assay [5] (at 50.0 µM) it was 97.3% (active); in assay [6] (setting [7]), 15%; in assay [6] (setting [8]) it was 99% (active); in assay [6] (at 50.0 µM), 98.5% (active).
On to `O=C(O)c1c2c(c(O)c3c1CN(C1CCCCC1)CO3)OCN(C1CCCCC1)C2`, for which the growth inhibition in assay [1] (setting [7]) was 8%; in assay [1] (setting [8]), 35%; in assay [1] (at 50.0 µM), 50.4%; in assay [2] (setting [7]), 3%; in assay [2] (setting [8]), 8%; in assay [2] (at 50.0 µM), 53.1%. For the same compound, the growth inhibition in assay [3] (setting [7]) is 4%; in assay [3] (setting [8]), 25%; in assay [3] (at 50.0 µM) it was 72.1% (active); in assay [4] (setting [7]), -17%; in assay [4] (setting [8]), 5%; in assay [4] (at 50.0 µM), 73.7% (active). Moreover, the growth inhibition in assay [5] (setting [7]) is 2%; in assay [5] (setting [8]) it was 11%; in assay [5] (at 50.0 µM) it was 32.1%; in assay [6] (setting [7]), 0%; in assay [6] (setting [8]), 25%; in assay [6] (at 50.0 µM) it was 83.8% (active).
For `O=C(OCc1ccccc1)N(CCCCN(CCCNCc1ccccc1)C(=O)OCc1ccccc1)CCCNCc1ccccc1`, the growth inhibition is 11% in assay [1] (setting [7]); 99% (active) in assay [1] (setting [8]); 90.3% (active) in assay [1] (at 50.0 µM); 22% in assay [2] (setting [7]); 100% (active) in assay [2] (setting [8]); 93.2% (active) in assay [2] (at 50.0 µM). Moreover, the growth inhibition in assay [3] (setting [7]) is 10%; in assay [3] (setting [8]), 100% (active); in assay [3] (at 50.0 µM), 91.7% (active); in assay [4] (setting [7]) it was 3%; in assay [4] (setting [8]), 99% (active); in assay [4] (at 50.0 µM), 90% (active). Further, the growth inhibition in assay [5] (setting [7]) is 29%; in assay [5] (setting [8]), 99% (active); in assay [5] (at 50.0 µM) it was 91.8% (active); in assay [6] (setting [7]) it was 28%; in assay [6] (setting [8]) it was 99% (active); in assay [6] (at 50.0 µM), 91.2% (active).
As to `CC(C)C1=CC2=CC(=O)C3C(C)(C)CCCC3(C)C2=C(O)C1=O` (stereo not given), the growth inhibition in assay [1] (setting [7]) was 90% (active); in assay [1] (setting [8]), 88% (active); in assay [1] (at 50.0 µM), 87.8% (active); in assay [2] (setting [7]), 99% (active); in assay [2] (setting [8]) it was 94% (active); in assay [2] (at 50.0 µM), 89.8% (active). Besides, the growth inhibition in assay [3] (setting [7]) was 98% (active); in assay [3] (setting [8]) it was 94% (active); in assay [3] (at 50.0 µM), 90% (active); in assay [4] (setting [7]) it was 24%; in assay [4] (setting [8]), 86% (active); in assay [4] (at 50.0 µM) it was 85.5% (active). Further, the growth inhibition was 49% in assay [5] (setting [7]); 93% (active) in assay [5] (setting [8]); 87.4% (active) in assay [5] (at 50.0 µM); 96% (active) in assay [6] (setting [7]); 90% (active) in assay [6] (setting [8]); 87.5% (active) in assay [6] (at 50.0 µM).
